We go through eight compounds from PubChem BioAssay (NCATS).

Assay [1] concerns the target Bile acid receptor (Homo sapiens) (UniProt Q96RI1). In words: qHTS assay for small molecule antagonists of farnesoid X receptor signaling (AID 588526). Also: % is scaled to controls: 0 for no effect and ±100 for the full control effect. An outline of the steps:
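Concentration-response titrations were fitted to the Hill equation for half-maximal inhibition and maximal response, with data normalised to 50 uM chenodeoxycholic acid and DMSO control wells. Cells: FXR-UAS-bla HEK293T, dialyzed FBS.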
On the technique in general: Quantitative high-throughput screening tests each substance at several concentrations.

Assay [2] concerns the target Glucocorticoid receptor (Homo sapiens) (UniProt P04150). In words: qHTS assay for small molecule agonists of glucocorticoid receptor signaling (AID 588532; active = well fitted curve in the direction sought with a large enough effect in the signal ratio, with a control signal flat; the % refers to the signal ratio;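 also: 100% = dexamethasone at 0.1 µM and 0% = DMSO only wells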). As to conditions: HeLa MMTV-bla, beta-lactamase ratio, agonist, 18 h; stronger effect = higher value; percent of dexamethasone control, DMSO zero. In short, it runs like this:
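Stimulation of a glucocorticoid response element-driven beta-lactamase gene was measured in HeLa cells. Responses were scaled between DMSO basal and 0.1 uM dexamethasone, then fitted for half-maximal stimulation.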

Assay [3] shares this target. Description: qHTS assay for small molecule antagonists of glucocorticoid receptor signaling (AID 588533; active = well fitted inhibition curve with a large enough effect in the signal ratio, with a control signal flat, not every such curve was filed as active; the % refers to the signal ratio;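 also: cells stimulated with 2 nM dexamethasone as agonist; % is scaled to controls: 0 for no effect and ±100 for the full control effect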). In short, it runs like this: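 Antagonist-mode qHTS: compound titrations added to GRE-bla HeLa cells, then dexamethasone 2 nM final; 18 h, 37 C. CCF4 FRET fluorescence normalized to dexamethasone and DMSO; IC50 from Hill fit.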
Assay [4] can be described thus: qHTS assay for small molecule antagonists of peroxisome proliferator-activated receptor delta signaling (AID 588535; active = well fitted inhibition curve with a large enough effect in the signal ratio, with a control signal flat, not every such curve was filed as active; the % refers to the signal ratio;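 as to max response: cells co-treated with a PPAR-delta agonist as stimulator during compound exposure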). As to conditions: HEK293T PPARd-UAS-bla, beta-lactamase FRET ratio, 18 h; 460 nm channel. In short, it runs like this: (§1)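 GeneBLAzer PPAR-delta-UAS-bla HEK293T cells in medium with 2% charcoal/dextran FBS were preincubated 5 hrs at 37 C, then given compounds, incubated 18 hrs at 37 C, and read by CCF4 beta-lactamase fluorescence; IC50 from Hill fits.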

Assay [5] has as its target Peroxisome proliferator-activated receptor gamma (Homo sapiens) (UniProt P37231). Description: qHTS assay for small molecule agonists of peroxisome proliferator-activated receptor gamma signaling (AID 588536; active = well fitted curve in the direction sought with a large enough effect in the signal ratio, with a control signal flat, not every such curve was filed as active; the % refers to the signal ratio;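 also: 0% = DMSO basal wells and 100% = rosiglitazone at 2 µM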). In short, it runs like this: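 PPAR-gamma-UAS-bla HEK293 cells in medium with 1% charcoal/dextran-treated FBS were exposed to compounds for 16 h at 37 C. Beta-lactamase activity was read with CCF4 substrate (405 nm excitation, 460/530 nm emission).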

Assay [6] shares this target. Description: qHTS assay for small molecule antagonists of peroxisome proliferator-activated receptor gamma signaling (AID 588537; active = well fitted inhibition curve with a large enough effect in the signal ratio, with a control signal flat, not every such curve was filed as active; the % refers to the signal ratio;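 also: reporter cells co-stimulated with 50 nM rosiglitazone agonist during compound treatment; % of control where 0% means no effect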). An outline of the steps: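 PPAR-gamma-UAS-bla HEK293 cells (3000/well, 1% charcoal/dextran-stripped FBS) were preincubated 6-6.5 h at 37 C, given titrated compounds, then stimulated with 50 nM rosiglitazone for 16 h. Beta-lactamase activity was read with CCF4 dye; IC50 came from Hill fits.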

The target of assay [7] is Vitamin D3 receptor (Homo sapiens) (UniProt P11473). In words: qHTS assay for small molecule antagonists of vitamin D receptor signaling (AID 588541).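 Also: receptor activated by calcitriol during compound treatment; series mostly up to about 77 µM; % is scaled to controls: 0 for no effect and ±100 for the full control effect.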 In short, it runs like this:
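VDR-UAS-bla HEK293T cells (2000/well, 2% charcoal-stripped FBS) were treated with titrated compounds plus 1-alpha,25-dihydroxyvitamin D3 (50 nM or 3 nM final) for 16 h at 37 C. CCF4 beta-lactamase fluorescence was read; Hill fits gave IC50.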

Assay [8] shares this target. Description: qHTS assay for small molecule agonists of vitamin D receptor signaling (AID 588543).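 Also: 0% = DMSO basal and 100% = reference agonist control.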 In short, it runs like this:
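Agonist-mode beta-lactamase reporter: HEK293T VDR-UAS-bla cells in charcoal-stripped 2% FBS, compound series 16 h 37 C, CCF4 2 h RT. EC50 from Hill fit, scaled against DMSO and 50 nM calcitriol control.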

A short description of assay [9]: qHTS assay for small molecule agonists of retinoid X receptor alpha signaling (AID 588544).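 As to activation: 0% = DMSO basal wells and 100% = reference agonist.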 As to conditions: HEK293T RXRa-UAS-bla, beta-lactamase reporter, 18 h; 530 nm emission.
Assay [10] concerns the target Retinoic acid receptor RXR-alpha (Homo sapiens) (UniProt P19793). The description is as above.
Assay [11] has as its target Thyroid hormone receptor beta (Homo sapiens) (UniProt P10828). Description: qHTS assay for small molecule agonists of thyroid hormone receptor beta signaling (AID 588545). An outline of the steps: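 HEK 293 TR-UAS-bla; agonist mode; 18 hrs, 37 C; CCF4, ex 405/em 460 and 530 nm; norm. T3 10 nM = 100%, DMSO = 0%; Hill fit → EC50, efficacy.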
A short description of assay [12]: qHTS assay for small molecule antagonists of retinoid X receptor alpha signaling (AID 588546; active = well fitted inhibition curve with a large enough effect in the signal ratio, with a control signal flat, not every such curve was filed as active; the % refers to the signal ratio;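 also: cells stimulated with 9-cis-retinoic acid as agonist; % is scaled to controls: 0 for no effect and ±100 for the full control effect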). As to conditions: HEK293T RXRa-UAS-bla, beta-lactamase ratio, antagonist mode; measured here: W530 green channel, cytotoxicity proxy. In short, it runs like this: (§2)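 Beta-lactamase reporter inhibition, read as CCF4 fluorescence ratio (ex 405, em 460/530 nm) after 2 h at RT. HEK293T UAS-bla cells, 2500/well, were stimulated with 9-cis-RA at 500 or 100 nM final alongside test compound for 18 h at 37 C.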

The target of assay [13] is Retinoic acid receptor RXR-alpha (Homo sapiens) (UniProt P19793). The description is as above. As to conditions: HEK293T RXRa-UAS-bla, beta-lactamase ratio, antagonist mode. An outline of the steps:
as §2

Assay [14] addresses Thyroid hormone receptor beta (Homo sapiens) (UniProt P10828). Description: qHTS assay for small molecule antagonists of thyroid hormone receptor beta signaling (AID 588547; active = well fitted inhibition curve with a large enough effect in the signal ratio, with a control signal flat, not every such curve was filed as active; the % refers to the signal ratio). As to conditions: TR-UAS-bla HEK293, beta-lactamase ratio, antagonist mode, 18 h. An outline of the steps:
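TR-UAS-bla GripTite HEK293 cells in 2% charcoal/dextran FBS medium were preincubated 4 h at 37 C, given compound (0.59 nM to 92 uM) plus 0.4 nM T3 (final) for 18 h, then CCF4 for 2 h at RT; Hill fit gave IC50.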

Assay [15] deals with Voltage-gated inwardly rectifying potassium channel KCNH2 (Homo sapiens) (UniProt Q12809). In words: qHTS Assay for Small Molecule Inhibitors of the Human hERG Channel Activity (AID 588834; active = well fitted inhibition curve with a large enough effect;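 also: top concentration of the series differs between compounds; % is scaled to controls: 0 for no effect and ±100 for the full control effect; lower thallium flux fluorescence means stronger hERG block; nearly all actives have a fitted effect of over 50% in size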). An outline of the steps: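 Kinetic FDSS fluorescence; U2OS + hERG BacMam (~100 virus particles/cell); FluxOR Tl+ flux; ~10 min cpd; AC50 (Hill).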
Voltage-gated inwardly rectifying potassium channel KCNH2 (Homo sapiens), sequence (Q12809 whole entry, looked up): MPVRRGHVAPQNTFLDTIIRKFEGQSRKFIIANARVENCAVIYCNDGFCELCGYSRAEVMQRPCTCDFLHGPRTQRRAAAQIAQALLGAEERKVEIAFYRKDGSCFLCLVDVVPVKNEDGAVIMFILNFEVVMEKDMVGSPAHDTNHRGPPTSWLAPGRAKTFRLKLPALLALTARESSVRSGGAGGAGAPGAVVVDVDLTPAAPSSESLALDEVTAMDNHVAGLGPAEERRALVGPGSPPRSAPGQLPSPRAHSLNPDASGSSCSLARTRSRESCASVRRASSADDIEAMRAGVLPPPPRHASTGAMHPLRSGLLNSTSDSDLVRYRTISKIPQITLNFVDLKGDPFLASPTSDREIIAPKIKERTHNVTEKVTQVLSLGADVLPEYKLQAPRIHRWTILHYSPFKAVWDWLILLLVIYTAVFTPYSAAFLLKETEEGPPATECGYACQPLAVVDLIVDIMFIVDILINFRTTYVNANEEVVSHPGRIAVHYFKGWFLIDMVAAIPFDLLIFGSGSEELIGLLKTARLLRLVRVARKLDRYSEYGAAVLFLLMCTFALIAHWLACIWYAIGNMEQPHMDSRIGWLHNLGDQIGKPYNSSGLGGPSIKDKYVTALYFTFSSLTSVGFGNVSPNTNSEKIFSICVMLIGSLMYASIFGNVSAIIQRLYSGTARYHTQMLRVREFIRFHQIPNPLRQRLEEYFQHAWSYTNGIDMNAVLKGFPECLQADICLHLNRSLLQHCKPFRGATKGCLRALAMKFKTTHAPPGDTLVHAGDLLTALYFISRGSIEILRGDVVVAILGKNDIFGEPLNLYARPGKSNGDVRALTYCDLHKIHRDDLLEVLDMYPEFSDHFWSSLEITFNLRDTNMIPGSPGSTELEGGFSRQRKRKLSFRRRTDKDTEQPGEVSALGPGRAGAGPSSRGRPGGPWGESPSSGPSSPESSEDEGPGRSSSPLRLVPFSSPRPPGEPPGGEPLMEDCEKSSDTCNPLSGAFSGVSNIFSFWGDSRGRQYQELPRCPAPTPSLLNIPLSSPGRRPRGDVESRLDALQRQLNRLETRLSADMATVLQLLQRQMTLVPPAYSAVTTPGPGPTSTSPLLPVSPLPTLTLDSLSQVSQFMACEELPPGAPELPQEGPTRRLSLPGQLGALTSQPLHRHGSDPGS
Assay [16] can be described thus: qHTS assay for small molecule activators of the p53 signaling pathway (AID 651743; active = well fitted activation curve with a large enough effect in the signal ratio, not every such curve was filed as active; the % refers to the signal ratio; also: series mostly up to about 92 µM; % of control where 0% means no effect). As to conditions: HCT-116 p53RE-bla, beta-lactamase FRET ratio, 16 h; stronger effect = higher value. In short, it runs like this:
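p53RE-bla HCT-116 cells with a stably integrated beta-lactamase reporter under p53 response elements were plated, rested 5 hours at 37 C/5% CO2, then exposed to compounds in DMSO for 16 hours at 37 C. LiveBLAzer B/G FRET substrate was read after 2 hours at room temperature.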

Assay [17] can be described thus: qHTS assay for small molecule activators of the nuclear factor-kappa B (NF-kB) signaling pathway (AID 651749; active = well fitted activation curve with a large enough effect in the signal ratio; the % refers to the signal ratio; also: series mostly up to about 77 µM; % of control where 0% means no effect). As to conditions: NF-kB-bla ME-180 cells, beta-lactamase FRET ratio, 16 h; stronger effect = higher value. In short, it runs like this: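 ME-180 cells stably carrying a beta-lactamase reporter under an NF-kB response element were exposed to compound or DMSO vehicle for 16 hr at 37C, 5% CO2. Pathway activation was read by FRET, since reporter expression disrupts FRET.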

In assay [18] the target is Peroxisome proliferator-activated receptor delta (Homo sapiens) (UniProt Q03181). Description: qHTS assay for small molecule antagonists of peroxisome proliferator-activated receptor delta signaling (AID 588535).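 As to max response: cells co-treated with a PPAR-delta agonist as stimulator during compound exposure.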 An outline of the steps: as §1
Peroxisome proliferator-activated receptor delta (Homo sapiens), sequence (Q03181 whole entry, looked up): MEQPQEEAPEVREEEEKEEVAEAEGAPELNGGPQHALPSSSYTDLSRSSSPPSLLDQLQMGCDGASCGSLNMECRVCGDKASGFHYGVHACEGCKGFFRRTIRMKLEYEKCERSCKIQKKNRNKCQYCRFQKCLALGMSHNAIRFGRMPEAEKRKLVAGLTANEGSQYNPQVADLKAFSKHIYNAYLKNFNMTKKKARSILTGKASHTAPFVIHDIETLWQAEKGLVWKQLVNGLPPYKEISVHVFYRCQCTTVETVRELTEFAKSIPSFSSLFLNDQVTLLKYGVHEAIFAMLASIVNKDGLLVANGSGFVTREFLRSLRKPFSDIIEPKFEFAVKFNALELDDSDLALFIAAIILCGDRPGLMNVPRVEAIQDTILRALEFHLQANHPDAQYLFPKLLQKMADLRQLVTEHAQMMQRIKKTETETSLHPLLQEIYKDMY
Assay [19] in a line: qHTS assay for small molecule agonists of the antioxidant response element (ARE) signaling pathway (AID 651741; active = well fitted activation curve with a large enough effect in the signal ratio; the % refers to the signal ratio; also: % of control where 0% means no effect). An outline of the steps:
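ARE-bla HepG2 cells (beta-lactamase reporter under ARE control) were plated at 2,000 cells/well, preincubated 5 h at 37 C/5% CO2, then treated with DMSO-dissolved compounds for 16 h at 37 C; LiveBLAzer B/G FRET substrate added, fluorescence read after 2 h at room temperature.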

Results filed as inconclusive are left out. The source made the active and inactive calls. Unless noted, calls follow the shape of the full dose curve.

Thyroid hormone receptor beta (Homo sapiens), sequence (P10828 whole entry, looked up): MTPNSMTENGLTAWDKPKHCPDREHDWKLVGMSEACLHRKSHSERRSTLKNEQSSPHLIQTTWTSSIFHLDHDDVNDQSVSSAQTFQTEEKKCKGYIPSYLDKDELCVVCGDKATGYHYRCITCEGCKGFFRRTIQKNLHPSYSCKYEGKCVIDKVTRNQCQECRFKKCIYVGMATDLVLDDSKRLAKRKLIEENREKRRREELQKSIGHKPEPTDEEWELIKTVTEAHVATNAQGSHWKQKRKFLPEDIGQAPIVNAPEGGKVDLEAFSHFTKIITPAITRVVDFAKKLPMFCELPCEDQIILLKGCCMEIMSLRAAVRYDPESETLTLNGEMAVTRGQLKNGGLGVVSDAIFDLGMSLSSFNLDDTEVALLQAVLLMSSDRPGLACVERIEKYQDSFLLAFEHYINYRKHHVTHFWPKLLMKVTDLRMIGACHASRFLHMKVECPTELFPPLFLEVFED
Peroxisome proliferator-activated receptor gamma (Homo sapiens), sequence (P37231 whole entry, looked up): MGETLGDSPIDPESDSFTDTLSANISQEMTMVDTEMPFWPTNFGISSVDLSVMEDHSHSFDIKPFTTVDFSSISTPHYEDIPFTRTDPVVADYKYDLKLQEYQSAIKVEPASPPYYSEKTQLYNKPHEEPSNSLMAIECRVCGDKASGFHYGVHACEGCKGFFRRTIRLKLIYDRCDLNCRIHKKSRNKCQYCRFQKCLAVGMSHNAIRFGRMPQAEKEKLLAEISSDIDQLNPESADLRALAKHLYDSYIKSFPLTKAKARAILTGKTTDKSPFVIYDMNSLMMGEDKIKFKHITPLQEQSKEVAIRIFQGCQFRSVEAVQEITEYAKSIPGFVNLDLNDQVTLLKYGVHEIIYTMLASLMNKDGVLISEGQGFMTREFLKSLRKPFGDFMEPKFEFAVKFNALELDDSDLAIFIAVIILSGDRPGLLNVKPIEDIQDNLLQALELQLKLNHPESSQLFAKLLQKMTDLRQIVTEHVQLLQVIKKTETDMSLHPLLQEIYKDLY
Bile acid receptor (Homo sapiens), sequence (Q96RI1 whole entry, looked up): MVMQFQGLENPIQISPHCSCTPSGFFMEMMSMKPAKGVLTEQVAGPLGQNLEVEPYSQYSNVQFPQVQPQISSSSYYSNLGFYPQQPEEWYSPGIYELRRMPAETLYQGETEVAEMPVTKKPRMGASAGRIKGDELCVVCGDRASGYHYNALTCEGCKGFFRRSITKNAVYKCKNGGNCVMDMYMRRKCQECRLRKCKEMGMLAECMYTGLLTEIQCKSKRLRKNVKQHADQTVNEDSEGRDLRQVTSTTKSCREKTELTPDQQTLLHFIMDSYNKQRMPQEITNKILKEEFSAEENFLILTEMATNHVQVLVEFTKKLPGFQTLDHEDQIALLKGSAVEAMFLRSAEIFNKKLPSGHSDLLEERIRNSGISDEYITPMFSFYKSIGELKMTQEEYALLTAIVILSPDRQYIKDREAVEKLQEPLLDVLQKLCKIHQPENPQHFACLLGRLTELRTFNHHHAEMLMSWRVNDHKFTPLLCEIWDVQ
Vitamin D3 receptor (Homo sapiens), sequence (P11473 whole entry, looked up): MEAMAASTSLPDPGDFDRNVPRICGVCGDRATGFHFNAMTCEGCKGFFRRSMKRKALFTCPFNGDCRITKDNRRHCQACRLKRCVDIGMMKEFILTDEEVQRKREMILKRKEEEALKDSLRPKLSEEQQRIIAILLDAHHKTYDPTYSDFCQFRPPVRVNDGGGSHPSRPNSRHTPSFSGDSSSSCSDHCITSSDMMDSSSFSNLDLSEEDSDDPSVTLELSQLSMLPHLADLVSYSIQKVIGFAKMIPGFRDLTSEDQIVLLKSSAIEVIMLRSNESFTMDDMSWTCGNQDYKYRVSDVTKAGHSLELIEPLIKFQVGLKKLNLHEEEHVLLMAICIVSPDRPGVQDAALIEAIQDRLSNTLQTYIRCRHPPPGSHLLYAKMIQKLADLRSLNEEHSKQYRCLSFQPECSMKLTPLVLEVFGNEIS
Glucocorticoid receptor (Homo sapiens), sequence (P04150 whole entry, looked up): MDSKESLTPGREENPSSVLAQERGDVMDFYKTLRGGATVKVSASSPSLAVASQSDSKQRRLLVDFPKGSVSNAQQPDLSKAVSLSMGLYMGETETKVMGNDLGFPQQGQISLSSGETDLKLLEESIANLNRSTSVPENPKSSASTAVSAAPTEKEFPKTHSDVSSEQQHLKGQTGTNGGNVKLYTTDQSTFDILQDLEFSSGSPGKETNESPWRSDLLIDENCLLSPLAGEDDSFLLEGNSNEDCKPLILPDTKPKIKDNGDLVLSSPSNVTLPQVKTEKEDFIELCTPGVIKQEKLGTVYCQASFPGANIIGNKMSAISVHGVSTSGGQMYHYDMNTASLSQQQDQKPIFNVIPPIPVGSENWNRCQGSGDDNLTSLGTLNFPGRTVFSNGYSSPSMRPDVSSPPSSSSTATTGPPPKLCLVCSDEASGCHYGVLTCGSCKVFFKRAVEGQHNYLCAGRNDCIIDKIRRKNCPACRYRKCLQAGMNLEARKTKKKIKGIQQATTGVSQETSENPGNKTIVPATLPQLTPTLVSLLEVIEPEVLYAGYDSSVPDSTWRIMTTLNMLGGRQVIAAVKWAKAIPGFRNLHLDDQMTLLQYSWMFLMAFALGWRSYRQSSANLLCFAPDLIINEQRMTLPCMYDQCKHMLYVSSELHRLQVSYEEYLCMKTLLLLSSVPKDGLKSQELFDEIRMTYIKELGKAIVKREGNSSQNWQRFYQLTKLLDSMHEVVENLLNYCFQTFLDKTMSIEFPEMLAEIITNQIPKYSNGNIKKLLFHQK
Retinoic acid receptor RXR-alpha (Homo sapiens), sequence (P19793 whole entry, looked up): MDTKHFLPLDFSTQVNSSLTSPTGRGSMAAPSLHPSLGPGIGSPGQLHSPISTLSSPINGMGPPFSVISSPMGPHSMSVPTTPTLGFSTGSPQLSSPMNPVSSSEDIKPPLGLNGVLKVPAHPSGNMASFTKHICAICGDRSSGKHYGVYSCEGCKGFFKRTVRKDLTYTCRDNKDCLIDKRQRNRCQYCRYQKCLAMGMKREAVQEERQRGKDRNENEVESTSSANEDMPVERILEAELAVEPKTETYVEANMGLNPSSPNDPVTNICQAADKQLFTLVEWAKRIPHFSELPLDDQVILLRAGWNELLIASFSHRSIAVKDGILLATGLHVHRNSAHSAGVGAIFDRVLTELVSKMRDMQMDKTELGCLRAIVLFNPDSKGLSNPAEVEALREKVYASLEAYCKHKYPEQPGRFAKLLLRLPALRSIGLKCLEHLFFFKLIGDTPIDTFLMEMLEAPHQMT

As for `CCC1CO1` (stereo not drawn), the compound was called inactive in [1], in [3], in assay [5], in assay [6], in assay [7] and in assay [8]. The compound was called inactive in [10] and in [11]. Further, the activation in assay [2] was -3% (inactive); in [16], -2.66% (inactive); in assay [17], -0.443% (inactive). In addition, the max response in [4] was -69.5%; in assay [9], -15.4%; in assay [12], -10.7%; in assay [13], -1.32% (inactive). For the same compound, the activity change % (negative = inhibition) in [14] is -15.4% (inactive). Also, the Potency entry in [15] was “inactive”.

As for `CCC(C)=O`, the compound was classed as inactive in [1], in [5], in [7], in assay [8] and in assay [11]. In addition, the activation is -3.19% (inactive) in assay [2], -2.15% (inactive) in [16] and -1.44% (inactive) in [17]. Further, the max response was -36.3% in assay [4], -3% in assay [9], -3.56% in [12] and 0.0353% (inactive) in assay [13]. The Potency result in assay [18], in assay [15] and in assay [19] was “inactive” in each case. For the same compound, in assay [14], the activity change % (negative = inhibition) is -18.3% (inactive).

On to `C=CCCCCCC`, for which the result in assay [1], in assay [3], in assay [5], in assay [6], in assay [7] and in assay [8] was inactive. Moreover, the result in assay [11] was inactive. In addition, the activation was 7.84% (inactive) in [2] and -2.89% (inactive) in assay [16]. The max response in assay [9] was -14%; in assay [12], 0.804%. In assay [14], the activity change % (negative = inhibition) was -3.79% (inactive).

Take `Cc1ccccc1C(N)=O`: the compound was classed as inactive in assay [1], in [3], in assay [5], in assay [10] and in assay [11]. For the same compound, the activation in [2] is -0.107% (inactive); in assay [16] it was 1.09% (inactive); in assay [17] it was 1.42% (inactive). The max response in [4] is 16.7%; in assay [9], -6.32%; in assay [12], 9.22%; in [13], 7.98% (inactive). Besides, the Potency result in [18] was “inactive”. Besides, the activity change % (negative = inhibition) in assay [14] is -3.78% (inactive).

With `CNC(=O)c1ccccc1`, the call in assay [1], in [5], in assay [7], in assay [8] and in [10] was inactive. Also, the activation in assay [2] was -1.59% (inactive); in assay [16], 1.09% (inactive); in [17], -1.22% (inactive). Moreover, the max response in assay [4] is 1.71%; in assay [9], -5.28%; in assay [12], -1.2%; in assay [13] it was 15.4% (inactive). Further, the Potency result in assay [18], in assay [15] and in assay [19] was “inactive” throughout. In assay [14], the activity change % (negative = inhibition) was -4.06% (inactive).

On to `Cc1ccc(CO)cc1`, for which the result in assay [1], in assay [3], in [5], in assay [7], in assay [8] and in assay [11] was inactive. Besides, the activation is -5.3% (inactive) in [2], -4.79% (inactive) in [16] and -1.4% (inactive) in [17]. For the same compound, the max response in [4] is 17.6%; in [9], -4.09%; in assay [12], -4.56%; in assay [13], 0.12% (inactive). Further, the Potency result in [18] was “inactive”. The activity change % (negative = inhibition) in assay [14] is 14.7% (inactive).

In the case of `O=C(O)c1ccccc1[N+](=O)[O-]`, the compound was classed as inactive in assay [1], in assay [3], in assay [5], in assay [7], in assay [8] and in assay [10]. Moreover, the compound was classed as inactive in [11]. Also, the activation is 7.49% (inactive) in assay [2], 2% (inactive) in [16] and 0.408% (inactive) in assay [17]. The results for the max response in [9], in [12] and in [13] were -10.1%, -4.69% and 2.43% (inactive), respectively. Also, in assay [14], the activity change % (negative = inhibition) was 6.51% (inactive).

With `C1CCOC1`, the outcome in assay [1], in assay [3], in [5], in assay [7], in assay [8] and in assay [10] was inactive. For the same compound, the activation in assay [2] is 0.528% (inactive); in assay [16] it was 1.06% (inactive); in assay [17], 1.14% (inactive). The max response in assay [9] was -14.4%; in [12], -8.68%; in [13], 0.04% (inactive). For the same compound, the Potency entry in assay [15] and in assay [19] was “inactive” in each case.
